Data from PubChem BioAssay (NCATS).
Results filed as inconclusive are left out. Activity calls are given as the source filed them. The call rests on the fitted dose curve; in most records, active means well fitted curve in the direction sought with a large enough effect in the repeat runs; inconclusive means weak or mixed curves; inactive means no such curve, though single readings can be large; an effect the other way counts as inactive or inconclusive.

How the values were obtained:
[1] = target: Cytochrome P450 2D6 (Homo sapiens) (UniProt P10635); assay: Cytochrome P450 family 2 subfamily D member 6 (CYP2D6) small molecule antagonists: luciferase biochemical (cell-free) qHTS assay (AID 1645840)
Cytochrome P450 2D6 (Homo sapiens), sequence (P10635 whole entry, looked up): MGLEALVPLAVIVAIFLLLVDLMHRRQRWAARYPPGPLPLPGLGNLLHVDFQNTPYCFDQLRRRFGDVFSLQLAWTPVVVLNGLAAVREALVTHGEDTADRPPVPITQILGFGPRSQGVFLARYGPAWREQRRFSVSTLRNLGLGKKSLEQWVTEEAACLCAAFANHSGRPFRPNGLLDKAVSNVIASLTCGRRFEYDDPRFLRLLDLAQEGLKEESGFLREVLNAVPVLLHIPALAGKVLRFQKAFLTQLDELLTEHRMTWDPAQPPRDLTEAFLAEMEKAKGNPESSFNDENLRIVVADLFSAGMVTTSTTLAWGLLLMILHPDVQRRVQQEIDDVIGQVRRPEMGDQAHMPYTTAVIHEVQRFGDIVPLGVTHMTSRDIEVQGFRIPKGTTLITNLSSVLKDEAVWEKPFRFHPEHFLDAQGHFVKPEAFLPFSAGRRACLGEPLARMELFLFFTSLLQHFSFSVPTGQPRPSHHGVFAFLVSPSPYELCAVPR
Outline: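 P450-Glo CYP2D6 system: proluciferin substrate converted by enzyme to luciferin, read by luminescence proportional to activity. Enzyme-substrate mix with compound 10 min at room temperature, then NADPH regeneration 1 h before detection reagent.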

[2] = target: Cytochrome P450 2C9 (Homo sapiens) (UniProt P11712); assay: Cytochrome P450 family 2 subfamily C member 9 (CYP2C9) small molecule antagonists: luciferase biochemical (cell-free) qHTS assay (AID 1645842)
Cytochrome P450 2C9 (Homo sapiens), sequence (P11712 whole entry, looked up): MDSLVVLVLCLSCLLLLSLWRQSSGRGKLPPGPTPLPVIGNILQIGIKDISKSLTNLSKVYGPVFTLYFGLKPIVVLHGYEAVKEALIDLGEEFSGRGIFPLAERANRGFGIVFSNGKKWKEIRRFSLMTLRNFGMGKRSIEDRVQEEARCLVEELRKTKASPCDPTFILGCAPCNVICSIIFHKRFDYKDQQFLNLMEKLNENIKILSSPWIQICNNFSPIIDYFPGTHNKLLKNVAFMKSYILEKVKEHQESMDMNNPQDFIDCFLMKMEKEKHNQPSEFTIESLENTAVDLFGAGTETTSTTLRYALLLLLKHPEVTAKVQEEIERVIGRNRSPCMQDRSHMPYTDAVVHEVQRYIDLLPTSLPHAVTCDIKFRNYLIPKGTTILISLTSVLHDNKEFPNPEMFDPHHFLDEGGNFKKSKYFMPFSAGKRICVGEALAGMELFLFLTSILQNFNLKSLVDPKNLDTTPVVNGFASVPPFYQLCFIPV
Outline: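 P450-Glo CYP2C9 system: proluciferin substrate with enzyme in mix containing 0.4% BSA, 10 min at room temperature, then NADPH regeneration solution added and incubated 1 h at 37C. Detection reagent stopped reaction; luminescence read after 20 min as RLU.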
Further: nearly all actives have a fitted effect of over 55% in size.
Potency means the concentration at half of the fitted maximal effect.

SMILES | Potency [1] | Potency [2]
Cc1ccc2nc(NC(=O)CSc3nccn3Cc3ccccc3)sc2c1 | 8.49 µM (active) | 9.52 µM (active)
CCOc1ccccc1CNC(=O)C1CCN(S(=O)(=O)c2c(C)noc2/C=C/c2ccccc2F)CC1 | inactive | 0.151 µM (active)
COc1ccc(CCNC(=O)c2nc(SCc3ccccc3F)ncc2Cl)cc1OC | inactive | 0.379 µM (active)
CCOC(=O)N1CCc2c(sc3c2c(=O)n(CCc2ccccc2)c(=O)n3CC(=O)Nc2cccc(C)c2)C1 | 1.07 µM (active) | 1.69 µM (active)
COC(=O)c1c(-c2ccc(Cl)cc2)noc1N1CCN(c2ccccc2OC)CC1 | inactive | inactive
Cc1nnc(N2CCC(C(=O)NCCc3ccccc3Cl)CC2)c2nn(-c3ccccc3)c(C)c12 | 2.13 µM (active) | 1.9 µM (active)
CC1(C#N)CCN(c2c(C(=O)N3CCN(C(=O)C4CC4)CC3)cnc3c(F)cc(F)cc23)CC1 | inactive | 12 µM (active)
CCc1ccc(C2=CC(c3cccc(C)c3)n3c(nc4ccccc43)N2)cc1 (stereo unspecified) | 9.52 µM (active) | 6.01 µM (active)
CC[C@H](CO)Nc1cc(NCc2ccc(-c3ccccn3)cc2)c2ncn(C(C)C)c2n1 | 16.9 µM (active) | 1.34 µM (active)
Cc1nc2c3ccccc3nc(NNC(=O)CCC(=O)N3CCN(c4ccc(F)cc4)CC3)n2n1 | inactive | 3.79 µM (active)
COc1ccc(CNC(=O)C2CCCN(c3nnc(C)c4c(C)n(-c5ccc(C)cc5)nc34)C2)cc1 (stereo unspecified) | 19 µM (active) | 2.68 µM (active)
CN(C)S(=O)(=O)n1cc(/C=C(\NC(=O)c2ccccc2)C(=O)NCCCn2ccnc2)c2ccccc21 | 0.0535 µM (active) | 0.213 µM (active)
Nc1ccn(C2O[C@H](CO)[C@@H](O)[C@@H]2O)c(=O)n1 (stereo partly specified) | inactive | inactive
O=C(CC1N=C2c3ccccc3N=C(SCc3ccc(Cl)cc3)N2C1=O)NCCc1ccccc1 (stereo unspecified) | 2.13 µM (active) | 1.9 µM (active)
CC(=O)Nc1ccc(C)cc1-c1nc2ccccc2n(CC(=O)Nc2cc(Cl)ccc2C)c1=O | 0.338 µM (active) | 3.01 µM (active)
COc1ccc(CNC(=O)Nc2ccc3c(c2)N(C)C(=O)c2ccccc2S3)cc1OC | 9.52 µM (active) | inactive
NCC1OC(OC2C(N)CC(N)C(OC3OC(CO)C(O)C(N)C3O)C2O)C(N)CC1O (stereo unspecified) | inactive | inactive
COc1ccc(Cn2c(SCc3ccc(C(=O)NC4CCCC4)cc3)nc3ccncc32)cc1 | 6.01 µM (active) | 0.674 µM (active)
COc1ccc(NC(=O)CSc2oc(-c3cccs3)nc2S(=O)(=O)c2ccc(Br)cc2)c(OC)c1 | inactive | 0.477 µM (active)
Cc1ccc(S(=O)(=O)Nc2nc3n(n2)C(c2ccc(F)cc2)C=C(c2ccccc2)N3)cc1 (stereo unspecified) | inactive | inactive
Cc1cccc(NC(=O)CSc2nc3ccccc3c3nc(CCn4cncc4C)nn23)c1 | 3.01 µM (active) | 1.51 µM (active)

SMILES | Potency [1] | Potency [2]
Cc1cccn2c(=O)c3cc(C#N)c(=O)n(-c4nnc(SCc5ccc(Cl)cc5)s4)c3nc12 | inactive | 6.01 µM (active)
C[C@H]1[C@@H](OC(=O)CCC(=O)O)O[C@@H]2O[C@]3(C)CC[C@H]4[C@H](C)CC[C@@H]1[C@@]24OO3 | inactive | inactive
CCOc1ccc(CNC(=O)Cn2c(=O)c3cccn3c3ccc(F)cc32)cc1 | inactive | inactive
CCOC(=O)c1cc(S(=O)(=O)N2CCN(c3cc(Cl)ccc3C)CC2)[nH]n1 | 26.8 µM (active) | 1.2 µM (active)
COC(=O)C1=C(c2ccccc2)c2ccccc2S(=O)(=O)N1CC(=O)Nc1ccccc1Cl | 3.79 µM (active) | 4.77 µM (active)
Cc1noc(/C=C/c2cccs2)c1S(=O)(=O)N1CCC(C(=O)NCc2ccc(Cl)cc2)CC1 | 2.39 µM (active) | 0.213 µM (active)
Cc1ccc(Cn2ccnc2SCC(=O)Nc2nc3ccccc3s2)cc1 | 10.7 µM (active) | 8.49 µM (active)
O=c1cc2nc(-c3cccs3)nc(SCCOc3ccc(Cl)cc3)n2[nH]1 | inactive | 19 µM (active)
CCc1ccc(C2=CC(c3cccc(OC)c3OC)n3c(nc4ccccc43)N2)cc1 (stereo unspecified) | 16.9 µM (active) | 3.79 µM (active)
COc1ccc(NC(=O)Cn2ccn(-c3ccc(C)c(C)c3)c(=O)c2=O)cc1Cl | inactive | inactive
Cc1cc(NC(=O)C2CCN(S(=O)(=O)c3ccc4[nH]c(=O)oc4c3)CC2)ccc1Br | 16.9 µM (active) | 0.425 µM (active)
CCOC(=O)c1ccc(NC(=O)c2cc(=O)c3ccc(C)c(C)c3o2)cc1 | inactive | inactive
COc1cccc(Cn2c(SCC(=O)N3CCN(c4ccc(F)cc4)CC3)nc3ccccc32)c1 | 10.7 µM (active) | 2.13 µM (active)
COc1ccc(NC(=O)c2nc(SCc3ccc(F)cc3)ncc2Cl)cc1 | inactive | 3.38 µM (active)
CC1(C#N)CCN(c2c(C(=O)N3CCC(C(=O)C4CC4)CC3)cnc3ccc(F)cc23)CC1 | 10.7 µM (active) | 1.9 µM (active)
COc1ccc(-c2nc(SCC(=O)Nc3ccc4c(c3)OCO4)c(-c3ccccc3)[nH]2)cc1 | 6.01 µM (active) | 1.2 µM (active)
COc1cccc(C(=O)NC(c2ccc(Cl)cc2)c2cc(Cl)c3cccnc3c2O)c1 (stereo unspecified) | inactive | 23.9 µM (active)
Cc1ccc2nc3c(cc(C#N)c(=O)n3-c3nnc(SCc4ccccc4)s3)c(=O)n2c1 | inactive | 3.79 µM (active)
Cc1ccc(C)c(N2CCN(C(=O)C3CCN(S(=O)(=O)c4ccc5[nH]c(=O)oc5c4)CC3)CC2)c1 | inactive | 2.13 µM (active)
Cc1ccc(CNC(=O)C(C)n2nc(C)c3sc4ccccc4c3c2=O)cc1 (stereo unspecified) | 13.5 µM (active) | 2.39 µM (active)
CN(C)S(=O)(=O)c1ccc(S(=O)(=O)N(Cc2ccccc2Cl)C[C@@H]2CCCO2)cc1 | inactive | 9.52 µM (active)

SMILES | Potency [1] | Potency [2]
COc1ccc(Br)c2c1-c1nc(NC(=O)c3ccccc3SC)sc1C2 | inactive | inactive
COc1ccc(CNC(=O)Cn2c(SCC(=O)Nc3ccc(C)c(C)c3)nc3ccccc32)cc1 | inactive | 2.39 µM (active)
CCC(=O)N1CCc2cc(S(=O)(=O)NC(Cc3ccccc3)C(=O)NCc3cccc(OC)c3)ccc21 (stereo unspecified) | 12 µM (active) | 12 µM (active)
C=Cc1ccc(Cn2c(SCC(=O)N3CCN(c4ccc(F)cc4)CC3)nc3ccccc32)cc1 | inactive | 3.38 µM (active)
COc1ccc(-n2nc3c(N4CCCC(C(=O)NCc5ccc(C)cc5)C4)nnc(C)c3c2C)cc1 (stereo unspecified) | 3.79 µM (active) | inactive
COC(=O)c1cnc(N2CCN(c3ccc(OC)cc3)CC2)c2ccccc12 | inactive | 2.13 µM (active)
Cc1cccc(NC(c2ccccc2C)c2ccc3ccc(C)nc3c2O)n1 (stereo unspecified) | inactive | 6.74 µM (active)
Cc1oc(-c2ccccc2F)nc1Cn1c(SCc2ccccc2F)nc2ccncc21 | 12 µM (active) | 9.52 µM (active)
Cc1cc(O)c(Cl)c(C)c1Cl | inactive | inactive
COc1ccccc1C(=O)Oc1ccc(C(c2c(C)[nH][nH]c2=O)c2c(C)[nH][nH]c2=O)cc1 | inactive | 10.7 µM (active)
Cc1ccc(CSC2=Nc3ccccc3C3=NC(CC(=O)NCc4cccs4)C(=O)N23)cc1 (stereo unspecified) | 6.74 µM (active) | 0.379 µM (active)
NC(=O)C[C@H](N)C(=O)O | inactive | inactive
Cc1ccc(NC(=O)Cn2cc(C(=O)c3ccco3)c3ccccc32)c(C)c1 | 6.74 µM (active) | 0.849 µM (active)
CC1(C#N)CCN(c2c(C(=O)N3CCN(S(C)(=O)=O)CC3)cnc3ccc(F)cc23)CC1 | inactive | inactive
Cc1ccccc1CNC(=O)CCCn1c(=O)c2cccn2c2ccccc21 | 6.74 µM (active) | 9.52 µM (active)
CCOC(=O)N1CCc2c(sc3c2c(=O)n(Cc2ccccc2)c(=O)n3CC(=O)Nc2ccc(F)cc2)C1 | 1.51 µM (active) | 2.39 µM (active)
COc1ccc(-n2nc3c(N4CCCC(C(=O)NCc5ccccc5C)C4)nnc(C)c3c2C)cc1 (stereo unspecified) | 4.77 µM (active) | 0.477 µM (active)
CNC(=O)c1ccc(CSc2nc3ccncc3n2Cc2ccc(C)cc2)cc1 | 13.5 µM (active) | 7.56 µM (active)
CCc1ccc(S(=O)(=O)NCc2ccc3c(c2)CCN3C(=O)c2ccc(C)cc2)cc1 | 5.35 µM (active) | 0.674 µM (active)
COc1ccc(CN(C2CCCCC2)[S+](C)(=O)[O-])cc1OC | inactive | 6.74 µM (active)
COc1ccc(C(C#N)C(C)C)cc1OC (stereo unspecified) | inactive | inactive
